Source: PubChem BioAssay (NCI)
The panel holds about 79,000 compounds, 15% with a hit somewhere; the sample as a whole holds those more often. Unmarked numbers belong to inactive results. The source made the active and inactive calls. Rule as the data show it: active = growth inhibition above about 70%; inactive = the rest.

Legend:
[1] = NCI Yeast Anticancer Drug Screen. Data for the rad52 strain (AID 147);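 also: 0% = growth of vehicle-treated control cultures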; details: S. cerevisiae rad52 mutant growth inhibition, active compounds read high
Outline: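 Screen used a yeast mutant impaired in DNA repair. After compound exposure, growth was measured. Values reflect inhibition compared with vehicle-treated cells.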

[2] = NCI Yeast Anticancer Drug Screen. Data for the wt1 strain (AID 149);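 also: 0% = growth of vehicle-treated wt1 cultures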; details: S. cerevisiae wt1 strain (SPY 50644) growth inhibition, active compounds read high
Outline: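 Each compound is tested on wt1 yeast and the loss of growth versus vehicle gives the inhibition value.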

[3] = NCI Yeast Anticancer Drug Screen. Data for the rad50EPP+ strain (AID 151);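 also: 0% = growth of vehicle-treated control cultures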; details: S. cerevisiae rad50 mutant strain, active compounds read high
Outline: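 Exposing the rad50EPP+ strain to each compound, growth was compared with vehicle-only cultures to give inhibition.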

[4] = NCI Yeast Anticancer Drug Screen. Data for the mgt1 strain (AID 153); details: S. cerevisiae mgt1 mutant growth inhibition, active compounds read high
Outline: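 Genetically defined yeast (mgt1) treated with compound; inhibition of growth expressed against vehicle-treated controls.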

[5] = NCI Yeast Anticancer Drug Screen. Data for the rad50 strain (AID 155);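 also: 0% = growth of vehicle-only cultures of the same strain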; details: S. cerevisiae rad50 strain growth inhibition, active compounds read high
Outline: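 Vehicle-treated cultures provide the reference for the growth inhibition reported for compound-exposed, repair-deficient yeast.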

[6] = NCI Yeast Anticancer Drug Screen. Data for the mec2-1 strain (AID 157); details: S. cerevisiae mec2-1 strain, active compounds read high
Outline: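 Readout is yeast growth inhibition, normalised to vehicle-treated controls, in the mec2-1 strain exposed to compound.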

[7] = NCI Yeast Anticancer Drug Screen. Data for the sgs1 mgt1 strain (AID 161);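 also: 0% = growth of cultures given vehicle only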; details: S. cerevisiae sgs1 mgt1 strain, active compounds read high
Outline: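 Compounds are added to genetically altered yeast, and growth is compared with cultures given vehicle alone to give percent inhibition.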

[8] = NCI Yeast Anticancer Drug Screen. Data for the CLN2oe strain (AID 163);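 also: 0% = growth of vehicle-only control cultures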; details: S. cerevisiae CLN2oe strain, active compounds read high
Outline: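 Values reflect how much compound exposure reduced yeast growth, referenced to vehicle-exposed cells. Assay organism is a strain with a defined genetic change affecting cell-cycle control.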

[9] = NCI Yeast Anticancer Drug Screen. Data for the cln2 rad14 strain (AID 165);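 also: 0% = growth equal to vehicle treated cultures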; details: S. cerevisiae cln2 rad14 strain, active compounds read high
Outline: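 Relative to vehicle controls, growth inhibition of compound-treated cln2 rad14 yeast was recorded.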

[10] = NCI Yeast Anticancer Drug Screen. Data for the bub3 strain (AID 167); details: S. cerevisiae bub3 mutant strain, active compounds read high
Outline: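 Mutant yeast screening strain plus compound; vehicle-treated cultures serve as the 0% inhibition reference.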

[11] = NCI Yeast Anticancer Drug Screen. Data for the wt2 strain (AID 169); details: S. cerevisiae wt2 strain growth inhibition, active compounds read high
Outline: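 Values express reduction in yeast growth under compound treatment, referenced to vehicle-treated cells.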

[12] = NCI Yeast Anticancer Drug Screen. Data for the mlh1 strain (AID 171);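 also: 0% = growth of vehicle-treated control cultures of the same strain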; details: S. cerevisiae mlh1 strain growth inhibition, active compounds read high
Outline: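 Steps: expose the defined-mutant yeast strain to compound; expose a parallel culture to vehicle; measure growth; express compound effect as inhibition relative to the vehicle culture.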

[13] = NCI Yeast Anticancer Drug Screen. Data for the mlh1 rad18 strain (AID 175); details: S. cerevisiae mlh1 rad18 strain growth inhibition, active compounds read high
Outline: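 Test agents were incubated with a yeast strain of defined genotype (DNA damage repair defect). Inhibition of growth was derived by comparison with vehicle-exposed cultures.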

[14] = NCI Yeast Anticancer Drug Screen. Data for the rad18 strain (AID 177); details: S. cerevisiae rad18 mutant growth inhibition, active compounds read high
Outline: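 A genetically defined yeast mutant impaired in DNA damage repair was treated with test compounds, then its growth was measured against cultures receiving vehicle alone.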

[15] = NCI Yeast Anticancer Drug Screen. Data for the sgs1 strain (AID 173);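 also: 0% = growth of vehicle-only control cultures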; details: S. cerevisiae sgs1 mutant, active compounds read high
Outline: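 Treat defined-mutant yeast with compound; measure growth; calculate inhibition relative to vehicle-treated cells.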

[16] = at 5.0 µM (retest, dose inferred, filed as 0.5)
[17] = at 50.0 µM (retest, dose inferred, filed as 5.0)

O=C(Nn1c(-c2ccccc2)nc2ccccc2c1=O)c1ccc(CS)cc1
growth inhibition ([1]; at 1.2 µM): 5%
growth inhibition ([1]; at 3.7 µM): 20%
growth inhibition ([1]; at 11.0 µM): 12%
growth inhibition ([1]; at 33.0 µM): 53%
growth inhibition ([1]; at 100.0 µM): 98% (active)
growth inhibition ([2]; at 1.2 µM): -4%
growth inhibition ([2]; at 3.7 µM): -6%
growth inhibition ([2]; at 11.0 µM): -1%
growth inhibition ([2]; at 33.0 µM): 23%
growth inhibition ([2]; at 100.0 µM): 98% (active)
growth inhibition ([3]; at 1.2 µM): -2%
growth inhibition ([3]; at 3.7 µM): 6%
growth inhibition ([3]; at 11.0 µM): 5%
growth inhibition ([3]; at 33.0 µM): 31%
growth inhibition ([3]; at 100.0 µM): 76% (active)
growth inhibition ([4]; at 1.2 µM): -9%
growth inhibition ([4]; at 3.7 µM): -19%
growth inhibition ([4]; at 11.0 µM): -17%
growth inhibition ([4]; at 33.0 µM): 23%
growth inhibition ([4]; at 100.0 µM): 97% (active)
growth inhibition ([5]; at 1.2 µM): -5%
growth inhibition ([5]; at 3.7 µM): 2%
growth inhibition [5, 16]: -35%
growth inhibition ([5]; at 11.0 µM): 8%
growth inhibition ([5]; at 33.0 µM): 47%
growth inhibition [5, 17]: 10%
growth inhibition ([5]; at 50.0 µM): 79.2% (active)
growth inhibition ([5]; at 100.0 µM): 98% (active)
growth inhibition ([6]; at 1.2 µM): -4%
growth inhibition ([6]; at 3.7 µM): -17%
growth inhibition [6, 16]: -23%
growth inhibition ([6]; at 11.0 µM): -15%
growth inhibition ([6]; at 33.0 µM): 24%
growth inhibition [6, 17]: 34%
growth inhibition ([6]; at 50.0 µM): 43.4%
growth inhibition ([6]; at 100.0 µM): 97% (active)
growth inhibition [7, 16]: -11%
growth inhibition [7, 17]: 27%
growth inhibition ([7]; at 50.0 µM): 60.2%
growth inhibition ([8]; at 1.2 µM): -11%
growth inhibition ([8]; at 3.7 µM): 10%
growth inhibition ([8]; at 11.0 µM): 0%
growth inhibition ([8]; at 33.0 µM): 20%
growth inhibition ([8]; at 100.0 µM): 97% (active)
growth inhibition [9, 16]: 19%
growth inhibition [9, 17]: 40%
growth inhibition ([9]; at 50.0 µM): 27.5%
growth inhibition ([10]; at 1.2 µM): -7%
growth inhibition ([10]; at 3.7 µM): -14%
growth inhibition [10, 16]: -12%
growth inhibition ([10]; at 11.0 µM): -13%
growth inhibition ([10]; at 33.0 µM): 47%
growth inhibition [10, 17]: 81% (active)
growth inhibition ([10]; at 50.0 µM): 50.8%
growth inhibition ([10]; at 100.0 µM): 98% (active)
growth inhibition ([11]; at 1.2 µM): 9%
growth inhibition ([11]; at 3.7 µM): 6%
growth inhibition ([11]; at 11.0 µM): 9%
growth inhibition ([11]; at 33.0 µM): 34%
growth inhibition ([11]; at 100.0 µM): 98% (active)
growth inhibition ([12]; at 1.2 µM): 9%
growth inhibition ([12]; at 3.7 µM): 7%
growth inhibition ([12]; at 11.0 µM): 10%
growth inhibition ([12]; at 33.0 µM): 53%
growth inhibition ([12]; at 100.0 µM): 98% (active)
growth inhibition [13, 16]: -22%
growth inhibition [13, 17]: 74% (active)
growth inhibition ([13]; at 50.0 µM): 48%
growth inhibition ([14]; at 1.2 µM): 15%
growth inhibition ([14]; at 3.7 µM): 16%
growth inhibition ([14]; at 11.0 µM): 14%
growth inhibition ([14]; at 33.0 µM): 62%
growth inhibition ([14]; at 100.0 µM): 98% (active)

N#C/C(=C\NC(=S)Nc1ccc(S(N)(=O)=O)cc1)C(=O)c1ccc2ccccc2c1
growth inhibition ([1]; at 1.2 µM): -2%
growth inhibition ([1]; at 3.7 µM): -1%
growth inhibition ([1]; at 11.0 µM): 0%
growth inhibition ([1]; at 33.0 µM): -3%
growth inhibition ([1]; at 100.0 µM): 3%
growth inhibition ([2]; at 1.2 µM): 2%
growth inhibition ([2]; at 3.7 µM): 3%
growth inhibition ([2]; at 11.0 µM): 1%
growth inhibition ([2]; at 33.0 µM): 1%
growth inhibition ([2]; at 100.0 µM): 3%
growth inhibition ([3]; at 1.2 µM): -1%
growth inhibition ([3]; at 3.7 µM): -3%
growth inhibition ([3]; at 11.0 µM): 0%
growth inhibition ([3]; at 33.0 µM): 0%
growth inhibition ([3]; at 100.0 µM): -2%
growth inhibition ([4]; at 1.2 µM): -2%
growth inhibition ([4]; at 3.7 µM): -3%
growth inhibition ([4]; at 11.0 µM): -3%
growth inhibition ([4]; at 33.0 µM): -12%
growth inhibition ([4]; at 100.0 µM): 0%
growth inhibition ([5]; at 1.2 µM): -5%
growth inhibition ([5]; at 3.7 µM): -16%
growth inhibition [5, 16]: 57%
growth inhibition ([5]; at 11.0 µM): -18%
growth inhibition ([5]; at 33.0 µM): -2%
growth inhibition [5, 17]: 97% (active)
growth inhibition ([5]; at 50.0 µM): -13.3%
growth inhibition ([5]; at 100.0 µM): -1%
growth inhibition ([6]; at 1.2 µM): 0%
growth inhibition ([6]; at 3.7 µM): 2%
growth inhibition [6, 16]: 87% (active)
growth inhibition ([6]; at 11.0 µM): 2%
growth inhibition ([6]; at 33.0 µM): 5%
growth inhibition [6, 17]: 95% (active)
growth inhibition ([6]; at 50.0 µM): -3.5%
growth inhibition ([6]; at 100.0 µM): -1%
growth inhibition [7, 16]: 25%
growth inhibition [7, 17]: 96% (active)
growth inhibition ([7]; at 50.0 µM): -13.2%
growth inhibition ([8]; at 1.2 µM): -2%
growth inhibition ([8]; at 3.7 µM): -4%
growth inhibition ([8]; at 11.0 µM): -4%
growth inhibition ([8]; at 33.0 µM): 0%
growth inhibition ([8]; at 100.0 µM): -1%
growth inhibition [9, 16]: 92% (active)
growth inhibition [9, 17]: 78% (active)
growth inhibition ([9]; at 50.0 µM): 39.2%
growth inhibition ([10]; at 1.2 µM): -2%
growth inhibition ([10]; at 3.7 µM): -1%
growth inhibition [10, 16]: 99% (active)
growth inhibition ([10]; at 11.0 µM): -2%
growth inhibition ([10]; at 33.0 µM): -3%
growth inhibition [10, 17]: 91% (active)
growth inhibition ([10]; at 50.0 µM): -16.1%
growth inhibition ([10]; at 100.0 µM): -3%
growth inhibition ([11]; at 1.2 µM): -1%
growth inhibition ([11]; at 3.7 µM): -1%
growth inhibition ([11]; at 11.0 µM): -1%
growth inhibition ([11]; at 33.0 µM): 0%
growth inhibition ([11]; at 100.0 µM): -1%
growth inhibition ([12]; at 1.2 µM): -1%
growth inhibition ([12]; at 3.7 µM): 1%
growth inhibition ([12]; at 11.0 µM): 1%
growth inhibition ([12]; at 33.0 µM): 3%
growth inhibition ([12]; at 100.0 µM): 5%
growth inhibition ([15]; at 1.2 µM): 0%
growth inhibition ([15]; at 3.7 µM): 2%
growth inhibition ([15]; at 11.0 µM): 0%
growth inhibition ([15]; at 33.0 µM): 7%
growth inhibition ([15]; at 100.0 µM): 9%
growth inhibition [13, 16]: 84% (active)
growth inhibition [13, 17]: 97% (active)
growth inhibition ([13]; at 50.0 µM): 22.1%
growth inhibition ([14]; at 1.2 µM): -9%
growth inhibition ([14]; at 3.7 µM): -1%
growth inhibition ([14]; at 11.0 µM): 0%
growth inhibition ([14]; at 33.0 µM): -1%
growth inhibition ([14]; at 100.0 µM): 5%
